Laboratory results as given in the supplement of paper PMC3334620.
The full ranking holds about 33,000 sequences; the median of “E-score (-0.5 to 0.5)” is about -0.016, and the highest 2% start at about 0.32. This is one part of a sample in which the highest values are shown more often than they occur.

target: T1, Stp1 (UniProt B3LFK1); assay: PBM E-score (8-mer binding enrichment) (E-score (-0.5 to 0.5)); higher = stronger / more preferred TF binding; settings: protein concentration: 200 nM; construct: GST-full length
T1 sequence: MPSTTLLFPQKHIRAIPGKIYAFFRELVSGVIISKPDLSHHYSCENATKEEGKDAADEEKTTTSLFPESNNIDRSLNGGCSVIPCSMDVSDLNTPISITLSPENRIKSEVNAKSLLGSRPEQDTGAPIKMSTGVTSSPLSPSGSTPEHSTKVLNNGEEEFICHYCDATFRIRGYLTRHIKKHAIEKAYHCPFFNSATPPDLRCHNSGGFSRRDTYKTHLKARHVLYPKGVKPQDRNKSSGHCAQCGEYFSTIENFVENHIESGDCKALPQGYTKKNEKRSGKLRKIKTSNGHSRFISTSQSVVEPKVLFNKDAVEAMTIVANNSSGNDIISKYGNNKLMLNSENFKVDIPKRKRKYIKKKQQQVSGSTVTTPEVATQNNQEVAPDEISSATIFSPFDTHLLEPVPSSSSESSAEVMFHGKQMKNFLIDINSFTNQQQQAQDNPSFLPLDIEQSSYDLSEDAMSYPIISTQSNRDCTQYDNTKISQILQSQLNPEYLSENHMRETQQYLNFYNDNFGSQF
Procedure: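 Universal 'all 10-mer' protein binding microarrays (Agilent AMADID 015681) probed with GST-tagged S. cerevisiae TFs (full-length or DBD) made by in vitro transcription/translation (PURExpress), about 100-200 nM. Bound TF was detected with fluorescent anti-GST. Each ungapped 8-mer (which stands for itself and its reverse complement) is scored by the PBM enrichment score (E-score), a modified Wilcoxon-Mann-Whitney statistic from -0.5 to +0.5, computed with the Universal PBM Analysis Suite. Scale: above 0.35 generally sequence-specific binding.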

Row | Sequence | PBM E-score
1 | ATTCTTCG | 0.00242
2 | GTGCGGGA | 0.041
3 | ACGGGGCG | 0.366
4 | CCTACGCC | -0.0289
5 | AAGTGTGC | 0.122
6 | ACCGCAGC | -0.119
7 | CAGGGCAA | 0.0617
8 | TTCAACAA | 0.167
9 | AAGAGGCA | 0.363
10 | TACGTAAA | 0.189
11 | TGGCACCA | 0.176
12 | GGGGCGCA | 0.126
13 | ACGGCGCT | 0.481
14 | AGCACGGG | 0.14
15 | CCGTACGG | 0.341
16 | GAAGTGCC | 0.309
17 | CTTGATAC | 0.113
18 | AGCGGGGG | -0.287
19 | CCGCACGG | 0.448
20 | CGCCTTCC | 0.206
21 | CAGCCAGC | -0.244
22 | ACGCACGG | 0.419
23 | ACAGATAG | -0.0308
24 | AAATGTCC | -0.229
25 | CCTCTCCC | -0.253

Row | Sequence | PBM E-score
26 | ATTGCTAA | 0.0687
27 | AGGCCGGG | -0.163
28 | ACGTTTAT | 0.0901
29 | AAAGCGGG | -0.19
30 | CAGAGCCG | 0.338
31 | CGAGCCCA | -0.215
32 | GCCTCTCC | 0.0401
33 | CCGGCGCC | 0.367
34 | AAGCTGTC | -0.113
35 | GGGCATGA | -0.0369
36 | GTCTCTAA | -0.0881
37 | GCAGCGGA | -0.0607
38 | CTTAAATC | 0.0764
39 | CGTAATAC | 0.186
40 | CATTGGAC | -0.155
41 | ATTGTGCA | 0.162
42 | CCCGGCGA | -0.0779
43 | ATATCGCG | 0.127
44 | GTGCCTTA | 0.367
45 | CGAGCCTA | -0.0212
46 | GAGCGGCC | 0.156
47 | AAACGGTC | 0.0651
48 | ACGGCGGC | 0.445
49 | ACGTTTAA | 0.12
50 | GAACGGGA | -0.0828

Row | Sequence | PBM E-score
51 | ACGGCATA | 0.45
52 | ACCACTTC | -0.242
53 | TGGCTTAA | 0.193
54 | GGGCACCA | 0.056
55 | AACGGGCT | -0.293
56 | CCAGTGCC | 0.179
57 | AGCCTTGG | -0.138
58 | CACCTTTA | -0.0604
59 | CCGCACAA | 0.285
60 | CGCGCGAC | 0.12
61 | TACGGTAA | 0.157
62 | ATCACGGG | 0.00016
63 | GGCCGTGA | 0.126
64 | ACCTTTCG | -0.121
65 | CAGCACGG | 0.333
66 | CATTTTGG | 0.114
67 | CTGCCTCA | -0.0442
68 | CAAGCGCC | 0.219
69 | AATGCGGC | 0.435
70 | CACAATGC | 0.00061
71 | AGGCGCAC | 0.179
72 | CGGCGAGA | 0.325
73 | AAAAGAAG | 0.19
74 | GGGAGGCA | 0.00612
75 | CCAGCGGC | 0.256

Row | Sequence | PBM E-score
76 | GCGGCCAA | 0.161
77 | ATCAGAGC | 0.0942
78 | CCGTATCG | 0.215
79 | ACCCGTAC | 0.0646
80 | TACACGCA | -0.204
81 | ATTGCCGC | 0.418
82 | CCCTTATA | -0.15
83 | GCGCCGAC | 0.309
84 | CACGGCTC | 0.469
85 | ACCGCGGC | 0.384
86 | GCCGTAAC | 0.33
87 | AAAAAGGC | 0.249
88 | CCGCCGGA | 0.0267
89 | GCCGCCTA | 0.185
90 | CATAAGGC | 0.344
91 | AGCACAAA | 0.206
92 | AAGTGACG | -0.00161
93 | AATAACTG | 0.0806
94 | AGGCCGCG | 0.244
95 | GAGATTAC | -0.0779
96 | CCTTTTTC | 0.104
97 | CGCCGCAC | 0.478
98 | ACAAACGG | 0.352
99 | CGAGGGCG | -0.052
100 | CAGGCACA | -0.259

Row | Sequence | PBM E-score
101 | ACCCATAC | -0.0919
102 | ACGGCCCA | 0.333
103 | CCCGTATA | 0.12
104 | CGATCAAG | -0.0842
105 | CTGAGGTA | -0.0424
106 | ATCGGCTC | 0.136
107 | CGGCACAC | 0.381
108 | AAGACGGA | -0.0847
109 | ATGGCGTG | 0.102
110 | GGGGCAAA | 0.0199
111 | GACTAGCC | -0.194
112 | GCCGAGGC | 0.357
113 | ACCGGCTC | -0.0667
114 | CTGCCGAA | 0.127
115 | TCGGCCCA | -0.116
116 | ACGTGCGC | 0.165
117 | AGAGGCGC | 0.327
118 | CTTCCGTA | 0.163
119 | ACCCGCGC | 0.232
120 | CCGCGGCG | 0.435
121 | CATATGGG | -0.035
122 | AGCGGCAG | 0.301
123 | ACGCCTTA | 0.294
124 | AGGCCAGA | -0.103
125 | CGGCGACG | 0.349

Row | Sequence | PBM E-score
126 | GGAAACTA | -0.133
127 | GTTCCATA | -0.164
128 | CAGGCGCA | -0.031
129 | AAGGCACG | 0.397
130 | CAGTAACG | 0.0111
131 | CATGTGGC | 0.32
132 | CTGCGAAG | -0.175
133 | TAAGATGA | 0.0182
134 | GTCTACAA | -0.0248
135 | AAAGCGGC | 0.366
136 | AGGAGGCG | 0.201
137 | CCCTTCTC | -0.259
138 | TGATTCCA | -0.0134
139 | CGCAAAAG | 0.0708
140 | GGATCTAC | -0.105
141 | CAATAAAG | 0.217
142 | CAGGCGCC | 0.286
143 | CTCGGCTC | 0.029
144 | CATGATCG | -0.0196
145 | TACCGTAA | 0.0576
146 | AAGCACCC | -0.224
147 | CCCGCCGG | -0.213
148 | GGTGGTTA | 0.00324
149 | GCGGCGAC | 0.434
150 | AAATAAAC | 0.218

Row | Sequence | PBM E-score
151 | AATGCGGG | 0.174
152 | CTTCATCA | -0.0498
153 | GCGCGGAC | 0.256
154 | AGGCATCG | 0.348
155 | CGGCAAAA | 0.357
156 | CTATATTA | 0.177
157 | CCCGGGCC | -0.151
158 | TCTCGAGA | -0.01
159 | GAAGCGGC | 0.426
160 | ATTGATTG | 0.178
161 | AGAGGCGG | 0.061
162 | GGCCGTTA | 0.1
163 | ACGGCAGC | 0.406
164 | AATCCTTC | -0.128
165 | CTTATTGC | 0.0179
166 | GTCGCCGA | 0.0933
167 | AGCCAGGC | -0.101
168 | GAGGAGGC | 0.00167
169 | CCAAAGTC | -0.132
170 | AGCCGCTC | 0.337
171 | CTAGTGCC | 0.301
172 | AGACGGCG | 0.463
